The campaign covered roughly 10,000 compounds. About 5,600 (56%) were called active. Rule as the data show it: active = inhibition above about 40%; inactive = the rest. So high a share suggests a set chosen from earlier hits. These entries were drawn from the full list.

In this experiment the target is Protein Mdm4 (Homo sapiens) + E3 ubiquitin-protein ligase Mdm2 (Homo sapiens) (UniProt O15151+Q00987). As to the kind of experiment: inhibition of human Mdm2/MdmX pairing – luminescence, single concentration, confirmation (AID 489028). The note with it: Mdm2-MdmX binding, luminescent assay; at 8 µM; stronger effect = higher value.
Sequence of Protein Mdm4 (Homo sapiens) + E3 ubiquitin-protein ligase Mdm2 (Homo sapiens) (O15151 whole entry, looked up): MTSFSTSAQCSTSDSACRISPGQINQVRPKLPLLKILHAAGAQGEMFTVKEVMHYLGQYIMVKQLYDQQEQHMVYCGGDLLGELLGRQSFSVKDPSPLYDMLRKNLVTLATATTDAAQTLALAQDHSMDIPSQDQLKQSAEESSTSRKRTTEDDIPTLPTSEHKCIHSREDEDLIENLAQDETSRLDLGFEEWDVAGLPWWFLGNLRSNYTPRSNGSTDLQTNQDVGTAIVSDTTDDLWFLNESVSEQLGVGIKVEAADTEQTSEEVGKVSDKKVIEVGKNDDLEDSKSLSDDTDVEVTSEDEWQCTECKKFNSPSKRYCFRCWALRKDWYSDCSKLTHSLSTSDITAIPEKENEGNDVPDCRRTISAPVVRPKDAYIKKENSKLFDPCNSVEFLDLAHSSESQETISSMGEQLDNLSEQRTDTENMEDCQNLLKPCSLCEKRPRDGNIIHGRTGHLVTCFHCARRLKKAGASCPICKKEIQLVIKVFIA
Sequence of Protein Mdm4 (Homo sapiens) + E3 ubiquitin-protein ligase Mdm2 (Homo sapiens) (Q00987 whole entry, looked up): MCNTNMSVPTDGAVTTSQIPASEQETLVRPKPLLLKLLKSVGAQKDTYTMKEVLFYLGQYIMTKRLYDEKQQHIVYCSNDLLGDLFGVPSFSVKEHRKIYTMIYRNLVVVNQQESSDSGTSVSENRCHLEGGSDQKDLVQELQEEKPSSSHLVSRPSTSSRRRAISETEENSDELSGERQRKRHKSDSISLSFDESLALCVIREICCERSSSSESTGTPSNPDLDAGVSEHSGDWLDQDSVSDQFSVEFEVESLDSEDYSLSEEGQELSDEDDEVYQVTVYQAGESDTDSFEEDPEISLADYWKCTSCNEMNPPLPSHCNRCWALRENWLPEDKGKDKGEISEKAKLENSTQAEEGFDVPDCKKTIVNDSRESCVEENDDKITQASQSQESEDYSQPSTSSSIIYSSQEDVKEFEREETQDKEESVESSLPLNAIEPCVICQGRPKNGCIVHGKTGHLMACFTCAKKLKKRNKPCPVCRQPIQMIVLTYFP
As a reminder, the inhibition is the drop in the measured response relative to a control, in per cent. As to `N#Cc1c(NC(=O)CSc2nc3ccccc3c(=O)n2Cc2ccco2)sc2c1CCCC2`, the inhibition was 36.7% (inactive). The figure for `CN1CCN(CCCNC(=O)c2ccc(/C=C3\Oc4ccccc4N(Cc4ccc(Cl)cc4)C3=O)cc2)CC1` is 55% (active).

With `COc1ccc2c(c1OC)C(=O)OC2Nc1nc(-c2ccccc2)cs1` (configuration not stated), the inhibition was 73.8% (active). To `CCOc1cc(NC(=O)c2ccco2)c(OCC)cc1NC(=O)COc1ccccc1` belongs 25.9% (inactive); to `COc1cc(NS(=O)(=O)c2ccc3ccccc3c2)c2ncccc2c1`, 88.3% (active). In the case of `O=C(Nc1ccccc1Cl)/C(Cl)=C(\Cl)S(=O)c1ccccc1` (configuration not stated), the inhibition is 100% (active). To `c1ccc(C2CCC(N3CCC(N4CCCCC4)CC3)CC2)cc1` (configuration not stated) belongs 86.5% (active); to `CS(=O)(=O)c1ccc(-c2nnn(CC(=O)Nc3ccc4c(c3)OCCO4)n2)cc1`, -2.65% (inactive). To `O=C(CSc1nc(Nc2ccccc2)nc(N2CCOCC2)n1)Nc1cc(Cl)ccc1O` belongs 35% (inactive); to `Cc1nc(N=C(N)N)nc2c(C)cccc12`, 53.1% (active). To `C=C(C)COc1ccc(-c2n[nH]c(C)c2-c2ccccc2OC)c(O)c1` belongs 18.3% (inactive); to `CC(C)(C)CC(C)(C)NCC(O)COCCOc1ccc(Br)cc1` (configuration not stated), 51.1% (active); to `O=C(CSc1nc2ccccc2c(=O)[nH]1)Nc1nc(-c2ccc(Br)cc2)cs1`, 47.8% (active). With `Nc1nonc1-c1nc2ccccc2n1Cc1ccc(F)cc1`, the inhibition was 63.5% (active). As for `COc1cc2c(cc1NC(=O)COC(=O)/C=C/c1ccccc1)oc1ccccc12`, the inhibition was -6.7% (inactive).

As for `CCOC(=O)c1c(-c2cccc(C)c2)csc1NC(=O)c1c(-c2ccccc2)noc1C`, the inhibition is 92.6% (active). Take `COc1ccc(/C=C/C(=O)c2ccc(NS(=O)(=O)c3ccc(C)cc3)cc2)cc1O`: the inhibition was 38.9% (inactive). In the case of `N#Cc1ccc(C(=O)Nc2cccc3cccnc23)c(F)c1`, the inhibition was 1.3% (inactive). The figure for `O=C(CCl)Nc1cccc(CP(=O)(c2ccccc2)c2ccccc2)c1` is 93.8% (active); for `CCSc1nsc(NC(=O)Nc2cccc(C(C)=O)c2)n1` it is 40.8% (active); for `C=CCN(CC=C)S(=O)(=O)c1ccc(C(=O)Nc2nc3c(s2)CCc2ccccc2-3)cc1` it is 24.2% (inactive).

As to `Cc1noc(C)c1-c1ccc2ncnc(NC(C)c3ccco3)c2c1` (configuration not stated), the inhibition is 46.5% (active). To `COc1ccc(C(=O)NC2CCCc3c2cnn3-c2cccc(C)c2C)c(OC)n1` (configuration not stated) belongs 94.8% (active); to `COc1ccc(CC(=O)Nc2ccc(-c3nnc(-c4ccc(C)cc4)o3)cc2)cc1`, 15.7% (inactive). The figure for `CSc1nc(-c2ccccc2)nc(C(Cl)Cl)n1` is 98.6% (active); for `COc1ccc(C(=O)/C=C/c2cccnc2)c(OC)c1` it is -4.6% (inactive); for `O=C1/C(=C/c2ccc(F)cc2)SC(=S)N1CCCC(=O)N1CCCCC1CCO` (configuration not stated) it is 49.8% (active).

The record behind these values is PubChem BioAssay AID489028 (Sanford-Burnham Center for Chemical Genomics, 2010).
